Bioassay records from PubChem BioAssay.
Hits are enriched below; roughly 3.2% of the tested compounds scored in any of these assays.
CHT allo act – human CHT allosteric activation; Q9GZV3; CHT-expressing cells, membrane potential dye, choline EC20; stronger effect = higher value; LV-AA mutant CHT in HEK293 cells; B-score at 10 µM; actives 0.49% (n = 310,000); AID 488977;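 active means initial fluorescence not abnormally high and integrated response B-score, plate-corrected, over 3 SD above library mean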
Target sequence (Q9GZV3 whole entry, looked up): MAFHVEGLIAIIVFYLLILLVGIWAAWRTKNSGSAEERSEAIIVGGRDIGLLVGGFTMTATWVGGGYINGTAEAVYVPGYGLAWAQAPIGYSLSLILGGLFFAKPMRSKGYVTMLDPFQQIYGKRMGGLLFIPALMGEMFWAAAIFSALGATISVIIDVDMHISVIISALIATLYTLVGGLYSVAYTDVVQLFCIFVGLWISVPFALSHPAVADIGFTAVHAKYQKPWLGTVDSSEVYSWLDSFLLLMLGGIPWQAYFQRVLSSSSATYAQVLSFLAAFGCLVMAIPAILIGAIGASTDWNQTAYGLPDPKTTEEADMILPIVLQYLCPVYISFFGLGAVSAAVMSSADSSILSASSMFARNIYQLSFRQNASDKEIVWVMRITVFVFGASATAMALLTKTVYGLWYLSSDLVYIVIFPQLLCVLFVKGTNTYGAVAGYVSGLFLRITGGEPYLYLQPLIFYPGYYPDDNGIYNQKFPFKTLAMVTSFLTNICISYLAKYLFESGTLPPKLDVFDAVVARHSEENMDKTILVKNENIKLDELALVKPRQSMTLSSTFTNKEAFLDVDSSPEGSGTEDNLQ
TMEM16A act – activates or potentiates the mouse TMEM16A chloride channel | B-score at 10 µM | HEK293 TMEM16A/YFP-H148Q/I152L, iodide quench fluorescence; stronger effect = lower value | actives 0.3% (n = 340,000) | AID 623877 | Q8BHY3;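 active means fluorescence-ratio B-score plate-corrected deviation score at least 3 library SD below zero, with starting fluorescence score within 5 deviations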;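 further: channel opened by trigger with iodide after compound preincubation; score built on the fluorescence ratio of max minus min over baseline; more negative score means more quench and so TMEM16A activation or potentiation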
Kir21 inh – Kir2.1 (mouse) channel inhibition; AID 1672; actives 0.85% (n = 310,000); HEK293-Kir2.1, FluxOR thallium flux fluorescence; stronger effect = lower value; B-score at 10 µM; P35561;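 active means fluorescence ratio B-score at or below minus 3 SD of library scores, with starting-brightness B-score within 2 SD, cut at about -4.2 in these data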;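 further: channel flux triggered by added potassium and thallium sulfate stimulus; B-score of peak minus minimum fluorescence over baseline after thallium stimulus; more negative B-score means stronger Kir2.1 block with less thallium influx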
CHT block – human CHT choline transport inhibition. Q9GZV3. CHT-expressing cells, membrane potential dye, choline response; stronger effect = lower value. B-score at 10 µM. actives 0.86% (n = 310,000). AID 488975;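 active means B-score over 3 SD under the library average, and starting fluorescence ratio not unusually high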;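 further: choline stimulus applied at its EC90 after an EC20 pre-addition; B-score computed on integrated fluorescence ratio after choline addition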
Rce1 inhib – blocks yeast Ras-converting enzyme; Q03530; yeast membranes, quenched prenylated peptide cleavage fluorescence; calls only; actives 0.27% (n = 290,000); AID 2563;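 active means fall in fluorescence gain of 50% or more versus controls, with final raw signal at or below 3038400; inconclusive means same 50% fall but final raw signal above 3038400; inactive means fall in fluorescence gain under 50%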;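 further: plate controls were neutral control wells for no effect and wells lacking membranes for full effect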
ANO1 block – blocks the mouse calcium-activated chloride channel TMEM16A; HEK293 TMEM16A/YFP iodide influx fluorescence, ionomycin; normalized B-score (activity score, 25-100; higher = stronger inhibition) at 10 µM; actives 1.2% (n = 310,000); AID 588511;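 active means ratio plate-corrected score three or more library SD toward inhibition, starting fluorescence score within five deviations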;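 further: score derived from kinetic fluorescence span divided by baseline fluorescence per well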
CHT inh conf – human CHT inhibition, confirmatory screen | shares compounds with CHT block | CHT activity remaining % of control (stronger effect = lower value), % at 10 µM | CHT-expressing cells, choline membrane potential dye; LV-to-AA substituted CHT, HEK293 cells | actives 70% (n = 2,400);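 active means choline transporter activity left, mean of duplicates at 10 µM, below buffer-only control mean minus 3 SD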;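 further: depolarization triggered by choline at its EC90 following an EC20 pre-addition; 0% = hemicholinium-3 full block and 100% = buffer-only control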
HEK293 CHT ctr – activity in parental HEK293 cells lacking CHT; shares compounds with CHT block; membrane potential dye, choline response; active = decrease or increase beyond buffer ±3SD; membrane potential ratio readout (active if shifted either direction beyond buffer ±3SD; no single direction) at 10 µM; actives 4% (n = 2,400); AID 493222;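 further: parental cells lack the transporter so any hit is non-specific; ratio is peak minus trough fluorescence over baseline after EC90 choline challenge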
* = called active by the depositor; i = inactive; ? = inconclusive; · = no result given; ! = repeats disagree.

SMILES	CHT allo act	TMEM16A act	Kir21 inh	CHT block	Rce1 inhib	ANO1 block	CHT inh conf	HEK293 CHT ctr
C=CCN1C(=O)c2ccc(C(=O)NCC(=O)Nc3c(C)cc(C)cc3C)cc2C1=O	·	i	·	·	·	·	·	·
CC1CCC(NC(=O)CCn2ccc3cc(S(=O)(=O)N4CCCC4)ccc32)CC1 (configuration not stated)	i	i	1.2	-6.3*	i	i	39%*	i
CCC(=O)Nc1sc(Cc2ccc3c(c2)OCO3)c(C)c1C(N)=O	i	i	0.49	i	i	i	·	·
COc1cc(C(=O)NCC(=O)N2CCN(S(=O)(=O)c3cc(C)ccc3C)CC2)cc(OC)c1OC	i	i	0.13	i	i	i	·	·
CCN(CC)CCCn1c2c(c(SCC(=O)N3CCc4ccccc43)nc1=O)CCC2	i	i	-1.1	-8*	i	i	42%*	i
CN(C)C(=O)c1ccc(NC(=O)COc2cccc3c2OC(C)(C)C3)cc1	·	i	·	·	·	·	·	·
CC(C)CC(=O)Nc1nc(-c2ccc(S(=O)(=O)N3CCOCC3)cc2)cs1	·	i	0.74	·	i	·	·	·
O=C(Nc1nc2c(Br)cccc2s1)C1CC1	i	i	2.6	-5.7*	i	i	i	i
Cc1ccc(NC(=S)Nc2ccc3nc(-c4ccccn4)c(-c4ccccn4)nc3c2)cc1C	i	i	·	-5.3*	·	i	60%*	i
CSc1nc2sc3c(c2c(=O)n1C)CCCC3	i	i	0.01	i	i	i	·	·
CC(C)CC(NC(=O)c1ccccc1)C(=O)OCC(=O)Nc1ccc(S(N)(=O)=O)cc1 (configuration not stated)	i	i	0	i	i	i	·	·
O=C(Cn1c2ccc(F)cc2c2nc3n(c(=O)c21)CCS3)NCC1CCCO1 (configuration not stated)	i	i	-0.69	i	i	i	·	·
COc1ccc(-c2cccc(C(=O)N3CCOCC3)c2)cc1	i	i	0.47	i	i	i	·	·
S=c1nc(-c2ccco2)[nH][nH]1	i	i	1.9	-5.4*	i	i	48%*	i
C[n+]1c(-c2ccccc2)sc([S-])c1-c1ccccc1	i	i	-0.18	i	i	i	·	·
Cc1ccc(N(Cc2cc3ccc(C)cc3[nH]c2=O)S(=O)(=O)c2ccccc2)cc1	i	i	0.01	i	i	i	·	·
CC(C)c1nc(CNC(=O)C2CCC(=O)N(CCc3cccc(F)c3)C2)cs1 (configuration not stated)	i	i	0.45	i	i	i	·	·
Cc1ccc(S(=O)(=O)N2CCC(=O)N(CCOCc3ccc(F)cc3)CC2)cc1	i	i	-1.4	-5.9*	i	i	54%*	i
CN(C)c1ccc(-c2nnn(CC(=O)N3c4ccccc4CCc4ccccc43)n2)cc1	i	i	-1.3	-7.2*	i	i	i	i
CC1CCC(N2CCNCC2)CC1 (configuration not stated)	i	i	0.28	i	i	i	·	·
O=C(C[n+]1cc(Br)cc2ccccc21)c1ccccc1	i	i	-2.2	-6.4*	i	i	56%*	2.4*
Cc1cc(C)c[n+](CC(=O)c2c(C)cc(C)c([N+](=O)[O-])c2C)c1	i	i	-0.67	-7.9*	i	i	45%*	i
Cc1ccc(NC(=S)N2CCN(c3ccccn3)CC2)cc1C	i	i	0.73	i	i	i	·	·
COc1ccc2c(c1OC)C(=O)N1C2SC[C@H]1C(=O)NC1CCCC1 (some centres not stated)	i	i	0.77	i	i	i	·	·
COc1ccc(C(=O)NC(=S)NNC(=O)c2cccc(C)c2)cc1	i	i	1.7	-7.8*	i	25*	i	i
SMILES	CHT allo act	TMEM16A act	Kir21 inh	CHT block	Rce1 inhib	ANO1 block	CHT inh conf	HEK293 CHT ctr
COc1cccc(N2CCN(C(=O)CC(C)(C)CC3=NS(=O)(=O)c4ccccc4N3)CC2)c1	i	i	-0.07	-5.5*	i	i	i	i
Cc1c(CN(C)C(=O)CSc2nc(-c3ccco3)cc(C(F)(F)F)n2)cnn1C	i	i	-1.6	-7*	·	i	69%*	-8.6*
Cc1cc(NC(=O)CCCn2cc([N+](=O)[O-])cn2)n(Cc2ccc(F)cc2)n1	i	i	3.1	i	i	i	·	·
CN1CCN(C(=S)NC(CC(=O)c2ccccc2)c2ccccc2)CC1 (configuration not stated)	i	i	0.01	i	i	i	·	·
COc1ccc(NC(=O)CN(C)C(=O)CN2C(=O)NC3(CCCC3)C2=O)cc1	i	i	0.21	i	i	i	·	·
Cc1oc(C(=O)O)cc1COc1ccc2c3c(c(=O)oc2c1C)CCC3	i	i	-0.86	-6.6*	i	i	43%*	i
Cc1ccc(C(=O)NCC(=O)N2CCC(Cc3ccccc3)CC2)cc1	i	i	-0.06	-5.2*	i	i	59%*	i
CCCCN(C)C(=O)c1ccc(CS(=O)(=O)c2ccccc2C)o1	i	i	-2.5	-5.3*	i	i	i	i
O=C(O)CC/C(=N\Nc1ccc(S(=O)(=O)N2CCCC2)cc1[N+](=O)[O-])c1cccs1	·	i	·	·	·	·	·	·
CSCCC(=O)N1CCCC(N2CCN(c3cccc(C(F)(F)F)c3)CC2)C1 (configuration not stated)	i	i	0.86	i	i	i	·	·
COc1ccc(OCCOC(=O)CCS(=O)(=O)c2ccc(C)cc2)cc1	i	i	0.01	i	i	i	·	·
NC(=O)CC(NC(=O)c1ccccc1)c1ccc(N2CCCCCC2)c([N+](=O)[O-])c1 (configuration not stated)	i	i	-0.25	-8.6*	i	i	13%*	i
CCCc1cc2c(=O)c(-c3ccccn3)c(C)oc2cc1O	i	i	-0.29	-12*	i	i	9.4%*	i
Cc1cc(C(=O)CSc2n[nH]c(N)n2)c(C)n1-c1cc(F)ccc1F	i	i	0.14	-7.1*	i	i	52%*	i
N/C(=N\O)c1ccc(N2CCN(c3ncccc3C(F)(F)F)CC2)nc1	i	i	0.09	-5.7*	i	i	45%*	i
